Measured values: PubChem BioAssay (NCI)
This is part of a sample that, as a whole, favours compounds with a hit. Of some 79,000 tested, about 15% had one in any assay. A number with no mark means an inactive call. Activity calls are given as the source filed them. Rule as the data show it: active = growth inhibition above about 70%; inactive = the rest.

Assay: NCI Yeast Anticancer Drug Screen. Data for the bub3 strain (AID 167)
Conditions: S. cerevisiae bub3 mutant strain, at 50.0 µM, hits give high values
Method: Growth inhibition of yeast strains with defined genetic alterations is measured as a screen for potential anti-cancer activity. Selected strains with alterations in DNA damage repair or cell cycle control were exposed to compounds and growth inhibition was measured relative to vehicle treated controls. The strain used in this assay is bub3
Compound `N#CC1CNC(=S)N=C1c1ccccc1` (stereo not given) has a growth inhibition of 0.9%. With `C/C(CC(c1ccccc1)c1ccccc1)=N\Nc1ccc([N+](=O)[O-])cc1[N+](=O)[O-]` the growth inhibition was 7.4%. `CC(=O)Nc1ccc(S(=O)(=O)n2c(=O)oc3cc(Br)ccc32)cc1` showed a growth inhibition of 0.05%. `CCS(=O)(=O)CC(C)O` (stereo not given) gave a growth inhibition of 11%. With `COC(=O)c1nn2c(=O)n(C(C)=O)c3ccccc3c2c1C(=O)OC` the growth inhibition was 8.5%. `CCc1cc2c(c3c1CCC3=O)CC1(Cc3ccc(C)cc3C1)C2` (stereo not given) gave a growth inhibition of -22.1%. In the case of `COc1ccc2c(ccc[n+]2CC(=O)c2ccc(SC)cc2)c1`, the growth inhibition is reported as 19.6%. In the case of `CCN1CCNC(=O)C1c1ccccc1` (stereo not given), the growth inhibition is reported as -1.1%. `Cc1cc2nc3c(=O)[nH]c(=O)nc-3n(CCN(CCO)CCO)c2cc1Cl` gave a growth inhibition of 1.55%. `CCOC(=O)C(NC(=O)CC)(C(F)(F)F)P(=O)(OCC)OCC` (stereo not given) gave a growth inhibition of 14.1%. For `O=c1[nH]cnc2nn(C3OC(CO)C(O)C3O)cc12` (stereo not given), the growth inhibition was 9.25%. `Cc1cc2c(CC(=O)O)[nH]nc2c(C(=O)O)c1C` showed a growth inhibition of 8.25%. `Cc1ccc(NC(=O)c2cc3cc(N=Nc4ccc(Br)cc4)ccc3oc2=O)cc1` gave a growth inhibition of 3.05%. Work on `Nc1ccc(S(=O)(=O)CCO)cc1` yielded a growth inhibition of -5.6%. Work on `C=CCN=C1NC(=O)C(CC(=O)Nc2ccc(C)cc2)S1` (stereo not given) yielded a growth inhibition of 7.05%. Compound `O=c1[nH]c2cc([N+](=O)[O-])ccc2nc1/C(=N/Nc1ccccc1)C(O)c1ccc(Cl)cc1Cl` (stereo not given) has a growth inhibition of -7.3%. For `Fc1ccc2nc3ccccc3c(SCCNCCSc3c4ccccc4nc4ccc(F)cc34)c2c1`, the growth inhibition was 1.5%. `O=C1Cc2c([nH]c3ccccc23)-c2ccccc2N1` gave a growth inhibition of 35.8%. `CCOC(=O)c1nc2cc(N3CCOCC3)c(F)cc2[nH]c1=O` showed a growth inhibition of 28.2%. `O=C(Nc1nnc(C(F)(F)F)s1)c1c(F)cccc1F` showed a growth inhibition of 37%. With `O=[N+]([O-])c1ccc(N/N=C/CCCCO)c([N+](=O)[O-])c1` the growth inhibition was 9.85%. In the case of `COC(=O)c1ccc(NC(=O)c2cc(OC)c(OC)c(OC)c2)cc1`, the growth inhibition is reported as -9%. With `CC(C)(C)C(=O)C(Cc1ccccc1)C(=O)C(C)(C)C` the growth inhibition was 5.45%. `Cc1nc2cncnc2n(CCN2CCOCC2)c1=O` gave a growth inhibition of -2.45%. With `CCCCOCCOCCO` the growth inhibition was 1.45%. Work on `CC1(C)C2(SCCS2)C(C)(C)C12SCCS2` yielded a growth inhibition of 11.4%. Compound `Clc1ccc(-c2nc(CSc3ccccn3)cs2)cc1` has a growth inhibition of 28.9%. `c1ccc2c[n+](CCCC[n+]3ccc4ccccc4c3)ccc2c1` showed a growth inhibition of 41.8%. With `CCOc1ccc(C(C)c2cc3c(cc2OCCO)OCO3)cc1` (stereo not given) the growth inhibition was -29.6%. Compound `CN1CCC(n2[nH]c(-c3ccccc3)c(Cc3ccccc3)c2=O)CC1` has a growth inhibition of -15.1%. `NC(Cc1ccc(F)cc1)(C(=O)O)c1ccccc1` (stereo not given) gave a growth inhibition of 5.85%. `O=C(Nc1ccc(Cl)cc1)Nc1nnc2nc(CC(=O)c3cccc([N+](=O)[O-])c3Cl)c(=O)[nH]n12` showed a growth inhibition of 5.6%. Compound `COc1ccc(C(=O)/C=C/c2ccc(OCCCCCCCCCCOc3ccc(/C=C/C(=O)c4ccc(OC)cc4)cc3)cc2)cc1` has a growth inhibition of -30.4%. Work on `C/C(=C/C(=O)O)CC/C=C(/C)C(=O)O` yielded a growth inhibition of 22.1%. With `CC(=O)Nc1ccc(NC(=O)c2cccc3ccccc23)cc1` the growth inhibition was 35.4%. With `CC(SC(C)C(=O)N/N=C/C=C\c1ccccc1)C(=O)N/N=C\C=C\c1ccccc1` (stereo not given) the growth inhibition was 4.05%. With `CC12CCC3C(CCC4CCCCC43C)C1CC/C2=N\O` (stereo not given) the growth inhibition was 85.5% (active). `CCOC(=O)/N=[N+](\[O-])c1ccccc1` showed a growth inhibition of 41.5%. Work on `Cc1ccc(/C=C/C(=O)c2sc(C(N)=S)nc2C)cc1` yielded a growth inhibition of 11.2%. For `Cc1cccc(OCCCCCl)c1`, the growth inhibition was -20.6%.
